In the library only some 9.2% were active in any assay of this set; here they are far more common.
ELG1 repair inh – ELG1-dependent DNA repair inhibition | HEK293T ELG1-luciferase reporter, luminescence, 16 h; DNA damage induced by 5-fluorouridine | Potency, µM (series often up to 46.1 µM), inactives show top-dose activity change, negative = inhibition, usual class: inhibitors | hit rate 2.3% among 330,000 | AID 504467; note: % is set by controls: 0 for no effect and ±100 for the full control effect; nearly all actives have a fitted effect of over 55% in size
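Step one: seed 2,000 cells per well. Step two: pin-transfer compound or DMSO alongside 5-fluorouridine. Step three: incubate 16 hr, 37 °C, 5% CO2. Step four: add ONE-Glo, wait 30 min, read luminescence.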
ELG1 genotoxic – induces genotoxicity in HEK293T cells with luciferase-tagged ELG1; HEK293T ELG1-luciferase reporter, luminescence, 16 h; Potency, µM (titrated, usually from 46 µM), inactives show top-dose activity change, positive = activation, most hits filed as activators; hit rate 1.3% among 330,000; note: % of control where 0% means no effect; nearly all actives have a fitted effect of over 60% in size
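HEK293T cells expressing luciferase-tagged ELG1 were exposed to compound or DMSO vehicle for 16 hr at 37 °C and 5% CO2. Luciferase activity was then measured with ONE-Glo after 30 min at room temperature.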
SMN2 splice enh – SMN2 splice variant enhancement; HEK293 SMN2-luciferase splicing reporter, luminescence, 30-36 h; hit rate 2.8% among 210,000; Potency, µM (series often up to 46.1 µM), for the others: top-dose activity change, positive = activation, actives largely listed as activators; AID 1458; note: % of control where 0% means no effect; nearly all actives have a fitted effect of over 55% in size
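HEK293 cells carry an SMN2 […]–luciferase reporter in which exon 7 inclusion puts luciferase in frame. Cells were plated 10-12 h before compound addition, then incubated 30-36 h at 37C. ONE-Glo luminescence was read; sodium butyrate at 4.5 mM final served as control.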
FLuc modulator – inhibits or activates purified firefly luciferase, miR-21 counter-screen. P08659. purified FLuc, Km substrates, luminescence inhibition. Potency, µM (titrated, usually from 57.5 µM), for the others: top-dose activity change, negative = inhibition, most hits filed as inhibitors. hit rate 6.9% among 360,000. AID 588342;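 note: plate controls were vehicle for no effect and reference inhibitor for full effect; nearly all actives have a fitted effect of over 55% in size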
Target sequence (P08659 whole entry, looked up): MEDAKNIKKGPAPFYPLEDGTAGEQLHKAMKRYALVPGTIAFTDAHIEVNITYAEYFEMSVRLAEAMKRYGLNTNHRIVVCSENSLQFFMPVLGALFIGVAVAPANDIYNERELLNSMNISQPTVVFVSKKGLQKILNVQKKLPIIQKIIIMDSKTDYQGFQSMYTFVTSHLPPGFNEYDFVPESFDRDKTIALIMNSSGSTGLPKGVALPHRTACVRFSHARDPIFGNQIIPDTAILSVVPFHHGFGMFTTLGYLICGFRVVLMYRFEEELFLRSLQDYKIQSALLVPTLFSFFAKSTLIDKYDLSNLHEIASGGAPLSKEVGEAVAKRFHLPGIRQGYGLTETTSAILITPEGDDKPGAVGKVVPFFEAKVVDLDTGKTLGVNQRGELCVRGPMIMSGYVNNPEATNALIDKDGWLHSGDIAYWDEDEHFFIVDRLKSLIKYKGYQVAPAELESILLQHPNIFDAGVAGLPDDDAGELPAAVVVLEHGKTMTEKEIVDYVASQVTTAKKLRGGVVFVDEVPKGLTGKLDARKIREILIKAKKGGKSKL
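Purified P. pyralis luciferase (10nM final) with 10uM D-luciferin and 10uM ATP (Km levels) in 50mM Tris acetate pH 7.5, 10mM Mg acetate, 0.01% Tween-20, 0.05% BSA; qHTS 6-point titration, ~60 µM downward; luminescence read.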
Rab9 promoter act – activators of Rab9 promoter | Huh7 Rab9 promoter-luciferase reporter, luminescence, 24 h | Potency, µM (series often up to 9.22 µM), without a hit: top-dose activation, negative = inhibition, usual class: activators | hit rate 2.8% among 320,000; note: % of control where 0% means no effect; nearly all actives have a fitted effect of over 60% in size
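Huh7 cells stably carrying Rab9 promoter–luciferase reporter, plated 1500 cells/well, compound added after 2 h and incubated 24 h at 37 °C; luciferase luminescence then read after 10 min with detection reagent.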
NPC1 promoter act – activators of NPC1 promoter; Huh7 NPC1 promoter luciferase reporter, 24 h; Potency, µM (titrated, usually from 9.22 µM), inactives show at the top dose activation, most hits filed as activators; hit rate 2.4% among 320,000; note: % of control where 0% means no effect; nearly all actives have a fitted effect of over 60% in size
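NPC1 promoter–luciferase Huh7 cells; 24 h compound; luminescence.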
* marks the source's active call; other numbers are inactive results; ? = inconclusive; nt = not tested or not shown; [ ] = remark or other dose. Calls come from the whole dose curve; as a rule, active = well fitted curve in the direction sought with a large enough effect; inconclusive = small, poorly fitted or top-dose-only effect, or another doubt; inactive = no such curve, though single readings can be large; an effect the other way counts as inactive or inconclusive. Potency is the fitted concentration of half-maximal effect.

SMILES	ELG1 repair inh	ELG1 genotoxic	SMN2 splice enh	FLuc modulator	Rab9 promoter act	NPC1 promoter act
COc1ccc(C(=O)/C=C/N(C)C)cc1	?	11%	25%	-20%	14%	5%
CC(C)(C)c1ccc(C(=O)/C=C2\NC(=O)CS2)cc1	?	?	3.2µM*	0.3µM*	0.63µM*	0.4µM*
COc1ccc(CCNC(=O)CC(C)S(=O)(=O)c2ccc3c(c2)NC(=O)CO3)cc1OC (stereo not given)	-1%	0%	nt	3%	2%	-3%
COc1ccc2c(c1)O/C(=C\c1ccccc1C)C2=O	?	14%	nt	13µM*	?	29%
CS(=O)(=O)Nc1ccc(C(=O)Nc2ccc3ccccc3c2)cc1	?	?	nt	2.4µM*	0.63µM*	?
COc1ccc2nc3n(c(=O)c2c1)-c1ccccc1C(=O)NC3Cc1ccccc1 (stereo not given)	?	1%	nt	nt	nt	nt
Cc1ccc(N=C/C(C(=O)C(F)(F)F)=C(\O)c2cccs2)cc1	?	?	?	13µM*	1.8µM*	1.8µM*
COc1ccc(CCNC(=O)c2cn3ccc(C)cc3n2)cc1OC	-18%	-3%	5%	-3%	3%	-30%
CCOc1ccc(CCNC(=O)CN2C(=O)NC3(CCCCCC3)C2=O)cc1OCC	3%	-4%	nt	2%	-5%	-1%
Cc1ccc(/C=C/C(=O)c2c(C)cc(C)[nH]c2=O)cc1	21µM*	0%	-44%	-3%	-9%	1%
c1ccc2c(-c3nc(-c4ccncc4)no3)cccc2c1	?	?	?	11µM*	?	?
CCc1cccc(C)c1NC(=O)c1cc(S(=O)(=O)N(C)Cc2ccccc2)ccc1F	nt	nt	nt	-7%	nt	nt
OCCNc1c2ccccc2nc2c(F)c(F)c(F)c(F)c12	?	-18%	10%	-2%	-28%	-18%
CCCn1nnc(NC(=O)c2ccc(OCC)c(Cl)c2)n1	29%	10%	3%	6%[2.3 µM]	23%	3%
Cc1nn(-c2ccccc2)c(Cl)c1C(=O)NCc1cccs1	9%	3%	19%	2%	-7%	-2%
Cc1cccc(N2CCN(C(=O)Cn3ncc4c3-c3ccccc3OC4)CC2)c1C	nt	nt	-15%	-11%	nt	nt
COc1nc(C)nc2c1sc1nc3c(cc12)COC(C)(C)C3	?	8.2µM*	14µM*	13µM*	2µM*	2.5µM*
Cc1ccc(NC(=O)c2ccc([N+](=O)[O-])cc2)cc1S(=O)(=O)N(C)C	18µM*	0%	1%	?	?	?
CCCCOc1ccccc1C(=O)Nc1onc2c1CCCC2	nt	nt	-18%	-15%	nt	nt
COC(=O)CSc1ccc(S(=O)(=O)N2CCOCC2)cc1[N+](=O)[O-]	-2%	1%	-5%	-2%	-14%	-6%
O=[N+]([O-])c1cccc(CSc2nnc3ccccn23)c1	-10%	4%	2%	6%	1%	-4%
NC(=S)N/N=C/c1cn(-c2ccccc2)nc1-c1cccnc1	2%	7%	nt	6µM*	12%	15%
O=C(NC1=NCCS1)c1cc2ccccc2o1	?	2.3µM*	4µM*	1.2µM*	0.35µM*	0.32µM*
COc1ccc(S(=O)(=O)NCCc2sc(C)nc2C)cc1F	nt	nt	nt	-3%	nt	nt
CCOC(=O)c1c(NC(=O)CN2CCCc3ccccc32)sc(C)c1C	?	?	-18%	?	2%	-2%
CCC(=O)Nc1ccc(-c2nc3ccccc3c(=O)o2)cc1	1%	-11%	-5%	1.3µM*	4%	-1%
COC(=O)c1ccc(NC(=O)Nc2ccc(F)cc2)cc1	?	8%	-4%	11µM*	?	?
CC(C)CN1C(=O)c2ccc(C(=O)Nc3ccccc3C(=O)O)cc2C1=O	?	?	nt	3µM*	4.5µM*	2.5µM*

Screening data deposited in PubChem by National Center for Advancing Translational Sciences (NCATS).
